Source: PubChem BioAssay (Tox21)
A number with no mark means an inactive call. Inconclusive results are not listed. A call without a number means that no potency is given here. Activity calls are given as the source filed them. Unless noted, calls come from the whole dose curve; as a rule, active = well fitted curve in the direction sought with a large enough effect in the repeat runs; inconclusive = weak or mixed curves; inactive = no such curve, though single readings can be large; an effect the other way counts as inactive or inconclusive.

What was measured:
[1] = qHTS assay to identify small molecule antagonists of the estrogen related receptor (ERR) signaling pathway from Tox21 library - cell viability counter screen (AID 1224834); note: nearly all actives have a fitted effect of over 30% in size
Method in brief: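 CellTiter-Fluor fluorescence, read after 30 min at 37 C, measures viability of ERR cells. Cells plated at 2,000/well and incubated 6 h before pin-tool compound addition, then exposed 17.5 hours at 37 C.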

[2] = molecular target: Luciferin 4-monooxygenase (Photinus pyralis) (UniProt P08659); assay: qHTS assay to identify small molecule inhibitors of firefly luciferase (AID 1224835); note: series mostly up to about 120 µM; nearly all actives have a fitted effect of over 25% in size
Method in brief: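 Biochemical qHTS: compounds run as interplate titrations against purified firefly enzyme, with D-luciferin and ATP each at its KM concentration. Light output recorded by CCD imaging.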

[3] = qHTS assay to identify small molecule agonists of the constitutive androstane receptor (CAR) signaling pathway - cell viability counter screen (AID 1224836); note: series mostly up to about 92 µM; nearly all actives have a fitted effect of over 45% in size
Method in brief: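 HepG2 cells stably carrying hCAR and a CYP2B6-2.2kb reporter; 15-concentration compounds plus PK11195 (final 0.75 uM), 23 hr at 37 C/5% CO2. Viability read by CellTiter-Fluor fluorescence.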

[4] = qHTS assay to identify small molecule antagonists of the constitutive androstane receptor (CAR) signaling pathway - cell viability counter screen (AID 1224837); note: series mostly up to about 92 µM; nearly all actives have a fitted effect of over 45% in size
Method in brief: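 Cytotoxicity counter-screen: CellTiter-Fluor fluorescence after 23 h compound exposure (15-point qHTS) in double-stable HepG2-CYP2B6-hCAR cells, with 50 nM CITCO added.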

[5] = qHTS assay to identify small molecule antagonists of the estrogen related receptor signaling pathway with the pleiotropic PPARgamma coactivator (PGC) from Tox21 10K library - cell viability counter screen (AID 1224840; active = well fitted cell-killing curve with a large enough effect in the repeat runs, not every such curve was filed as active; note: nearly all actives have a fitted effect of over 40% in size)
Method in brief: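 Counter-screen for cytotoxicity: after 17.5 h compound exposure at 37 C, CellTiter-Fluor reagent added to PGC/ERR cells for 30 min and fluorescence read. Cells were seeded at 2,000 per well 6 h before dosing.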

[6] = qHTS assay to identify small molecule antagonists of the estrogen related receptor signaling pathway with the pleiotropic PPARgamma coactivator (PGC) from Tox21 10K library (AID 1224841; call rule not given here; note: actives are mostly falling curves and most rising ones were filed inactive; nearly all actives have a fitted effect of over 50% in size; note: potency is the fitted concentration of half-maximal effect)
Method in brief: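 Luminescence (One-Glo, 30 min at room temperature) after 18 h compound treatment at 37 C of PGC/ERR reporter cells plated at 2,000 cells/well and settled 6 h beforehand.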

[7] = qHTS assay to identify small molecule agonists of the estrogen related receptor signaling pathway with the pleiotropic PPARgamma coactivator (PGC) from Tox21 10K library (AID 1224842); note: nearly all actives have a fitted effect of over 15% in size
Method in brief: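 PGC/ERR reporter cell line, 2,000 cells per well, incubated 6 h at 37 C before 23 nL compound in DMSO was added. After 18 h at 37 C, One-Glo luminescence read following 30 min at room temperature.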

[8] = molecular target: Thyrotropin receptor (Homo sapiens) (UniProt P16473); assay: qHTS assay to identify small molecule agonists of the thyroid stimulating hormone receptor (TSHR) signaling pathway (AID 1224843; calls by dose curve; note: nearly all actives have a fitted effect of over 45% in size)
Method in brief: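 Agonist-mode screen: TSHR HEK293 cells received test chemicals for half an hour at room temperature, then HTRF cAMP detection reagents for one hour prior to fluorescence measurement. Each chemical ran as a 15-concentration series, triplicated.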

[9] = qHTS assay to identify small molecule agonists of the hypoxia (HIF-1) signaling pathway - cell viability counter screen (AID 1224844; calls by dose curve; note: nearly all actives have a fitted effect of over 50% in size)
Method in brief: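 Cytotoxicity measured by CellTiter-Glo ATP luminescence in the wells also read for beta-lactamase signal. Cells were HRE-bla ME-180 (2,000/well, 0.5% dialyzed FBS), exposed to compounds for 17 h at 37C.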

[10] = qHTS assay to identify small molecule agonists of the hypoxia (HIF-1) signaling pathway (AID 1224846; active = well fitted activation curve with a large enough effect in the signal ratio in the repeat runs, not every such curve was filed as active; the % refers to the signal ratio)
Method in brief: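 Compounds added to ME-180 cells carrying hypoxia-response-element beta-lactamase reporter (0.5% dialyzed FBS, 5 h preplating), 17 h at 37C; agonist activity detected by CCF4-AM B/G FRET read-out.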

[11] = qHTS assay to identify small molecule agonists of H2AX - cell viability counter screen (AID 1224847; calls by dose curve; note: top concentration of the series differs between compounds; nearly all actives have a fitted effect of over 30% in size)
Method in brief: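 CHO-K1 cells plated overnight at 37C, then exposed 3 h at 37C to compounds at 15 concentrations (0.76% DMSO final). Viability by CellTiter-Glo luminescence after 30 min at room temperature.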

[12] = qHTS assay to identify small molecule antagonists of the estrogen related receptor (ERR) signaling pathway from Tox21 library (AID 1224848); note: nearly all actives have a fitted effect of over 50% in size
Method in brief: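 Quantitative high-throughput format: ERR reporter cells (2,000/well) pre-incubated 6 h, treated 18 h at 37 C with compounds in DMSO alongside positive and negative controls, then read by ONE-Glo luminescence.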

[13] = qHTS assay to identify small molecule agonists of the estrogen related receptor (ERR) signaling pathway from Tox21 library (AID 1224849; calls by dose curve; note: nearly all actives have a fitted effect of over 15% in size)
Method in brief: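 Luminescent agonist read-out (One-Glo, 30-minute room-temperature incubation) following 18-hour compound treatment at 37 C of the ERR cell line, which had been plated 6 hours before dosing.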

[14] = qHTS RealTime-Glo MT Cell Viability Assay in HepG2 cells - 24 hour (AID 1224867); note: nearly all actives have a fitted effect of over 50% in size
Method in brief: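 Compound treatment began 5 h after plating HepG2 cells (600/well) with NanoLuc luciferase and prosubstrate. Plates stayed at 37 C for 40 h; luminescence was captured at six time points, 0 h through 40 h.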

[15] = qHTS RealTime-Glo MT Cell Viability Assay in HEK293 cells - 32 hour (AID 1224868)
Method in brief: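 Quantitative high-throughput screen of the Tox21 10K library in HEK293: cells and RealTime-Glo reagents plated together, compound added at 5 h, luminescence monitored through 40 h at 37 C.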

[16] = A CellTox Green Cytotoxicity Assay to monitor cytotoxicity in HEK293 cells - 0 hour (AID 1224869); note: nearly all actives have a fitted effect of over 50% in size
Method in brief: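 Fluorescence from a DNA-binding dye excluded by viable cells was measured repeatedly in the same HEK293 wells (600 cells/well) during continuous compound exposure at 37 C. Each assay gives one read point: 0, 8, 16, 24, 32 or 40 h.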

[17] = qHTS RealTime-Glo MT Cell Viability Assay in HepG2 cells - 40 hour (AID 1224870); note: nearly all actives have a fitted effect of over 50% in size; note: potency is the fitted concentration of half-maximal effect
Method in brief: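 HepG2 cells (600/well) mixed with RealTime-Glo MT reagent, settled 5 h at 37 C/5% CO2 before compound addition. Nonlytic NanoLuc luminescence from viable-cell prosubstrate reduction read repeatedly during 40 h treatment at 37 C.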

[18] = qHTS assay to identify small molecule agonists of H2AX (AID 1224845; active = well fitted activation curve with a large enough effect in the signal ratio in the repeat runs, not every such curve was filed as active; the % refers to the signal ratio)
Method in brief: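 Wild-type CHO-K1 cells, plated overnight, exposed 3hr at 37C to 15 concentrations (0.76% DMSO final). Lysed, then HTRF anti-pH2AX (S139) cryptate and anti-H2AX-d2 antibodies, 24 hr room temperature; 665/620 nm emission read.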

[19] = molecular target: Nuclear receptor subfamily 1 group I member 3 (Homo sapiens) (UniProt Q14994); assay: qHTS assay to identify small molecule agonists of the constitutive androstane receptor (CAR) signaling pathway (AID 1224839);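 note: HepG2 cells stably carrying human CAR and a CYP2B6 luciferase reporter; series mostly up to about 92 µM; nearly all actives have a fitted effect of over 15% in size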
Method in brief: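 HepG2 cells stably co-transfected with hCAR and a CYP2B6-2.2kb luciferase reporter; compounds at 15 concentrations with 0.75 uM PK11195 present. After 24 hr at 37 C, luciferase read by ONE-Glo luminescence.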

Luciferin 4-monooxygenase (Photinus pyralis), sequence (P08659 whole entry, looked up): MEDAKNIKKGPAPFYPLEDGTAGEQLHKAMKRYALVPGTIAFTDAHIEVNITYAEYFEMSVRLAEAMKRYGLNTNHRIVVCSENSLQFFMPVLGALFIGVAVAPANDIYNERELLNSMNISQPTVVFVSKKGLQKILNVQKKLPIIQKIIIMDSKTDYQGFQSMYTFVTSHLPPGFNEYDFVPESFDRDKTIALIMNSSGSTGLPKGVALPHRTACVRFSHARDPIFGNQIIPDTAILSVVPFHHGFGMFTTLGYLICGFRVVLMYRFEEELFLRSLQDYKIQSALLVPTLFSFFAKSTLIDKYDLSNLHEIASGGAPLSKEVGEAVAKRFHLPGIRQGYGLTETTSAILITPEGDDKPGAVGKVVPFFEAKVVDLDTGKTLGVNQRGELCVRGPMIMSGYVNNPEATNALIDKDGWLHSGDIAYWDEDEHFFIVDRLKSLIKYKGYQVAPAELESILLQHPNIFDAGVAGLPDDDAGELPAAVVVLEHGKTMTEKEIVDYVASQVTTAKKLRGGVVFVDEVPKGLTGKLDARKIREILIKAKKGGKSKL
Thyrotropin receptor (Homo sapiens), sequence (P16473 whole entry, looked up): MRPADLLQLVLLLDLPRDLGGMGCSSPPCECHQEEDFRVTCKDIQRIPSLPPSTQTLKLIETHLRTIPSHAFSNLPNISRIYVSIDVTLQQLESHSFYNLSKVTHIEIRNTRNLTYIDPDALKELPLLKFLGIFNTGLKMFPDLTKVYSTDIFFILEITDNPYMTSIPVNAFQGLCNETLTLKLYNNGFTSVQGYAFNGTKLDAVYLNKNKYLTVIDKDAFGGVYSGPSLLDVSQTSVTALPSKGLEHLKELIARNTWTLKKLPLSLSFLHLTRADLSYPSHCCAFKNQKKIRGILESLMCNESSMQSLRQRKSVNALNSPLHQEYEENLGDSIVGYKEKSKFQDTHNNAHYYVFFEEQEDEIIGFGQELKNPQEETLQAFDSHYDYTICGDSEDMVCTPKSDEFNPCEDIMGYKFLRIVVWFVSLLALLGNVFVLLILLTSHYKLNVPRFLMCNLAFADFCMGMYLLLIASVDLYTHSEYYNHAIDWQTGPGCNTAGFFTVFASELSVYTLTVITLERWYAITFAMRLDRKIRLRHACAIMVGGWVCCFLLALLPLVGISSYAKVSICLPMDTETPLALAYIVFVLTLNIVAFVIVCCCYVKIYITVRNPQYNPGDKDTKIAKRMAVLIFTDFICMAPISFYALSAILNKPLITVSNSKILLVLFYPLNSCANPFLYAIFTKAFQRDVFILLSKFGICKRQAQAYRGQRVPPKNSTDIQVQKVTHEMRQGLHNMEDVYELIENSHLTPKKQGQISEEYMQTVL
Nuclear receptor subfamily 1 group I member 3 (Homo sapiens), sequence (Q14994 whole entry, looked up): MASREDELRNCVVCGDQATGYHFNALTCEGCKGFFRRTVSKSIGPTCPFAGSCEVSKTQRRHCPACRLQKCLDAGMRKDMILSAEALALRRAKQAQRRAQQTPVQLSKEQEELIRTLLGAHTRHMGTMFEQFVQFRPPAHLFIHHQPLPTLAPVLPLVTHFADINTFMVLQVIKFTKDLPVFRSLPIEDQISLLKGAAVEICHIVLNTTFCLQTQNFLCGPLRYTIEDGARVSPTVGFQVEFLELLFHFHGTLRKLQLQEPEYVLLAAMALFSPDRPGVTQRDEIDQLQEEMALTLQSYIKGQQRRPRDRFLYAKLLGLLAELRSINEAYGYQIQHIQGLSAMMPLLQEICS

| Compound | Potency [1] | Potency [2] | outcome [3] | outcome [4] | outcome [5] | Potency [6] | Potency [7] | Potency [8] | Potency [9] | outcome [10] | outcome [11] | Potency [12] | outcome [13] | outcome [14] | Potency [15] | outcome [16] | Potency [17] | Potency [18] | Potency [19] |
| --- | --- | --- | --- | --- | --- | --- | --- | --- | --- | --- | --- | --- | --- | --- | --- | --- | --- | --- | --- |
| CCOc1ccccc1OCC | inactive | inactive | inactive | inactive | inactive | inactive | inactive | inactive | inactive | inactive | inactive | inactive | inactive | inactive | inactive | inactive | inactive | – | – |
| N[C@H](C(=O)O)[C@@H](O)c1ccc(O)c(O)c1 | inactive | inactive | inactive | inactive | inactive | – | – | inactive | inactive | inactive | inactive | – | – | inactive | inactive | inactive | inactive | – | – |
| CO[C@@]1(NC(=O)CSC[C@@H](N)C(=O)O)C(=O)N2C(C(=O)O)=C(CSc3nnnn3C)CS[C@@H]21 | inactive | inactive | inactive | inactive | inactive | inactive | inactive | inactive | inactive | inactive | inactive | inactive | inactive | inactive | inactive | inactive | inactive | inactive | – |
| CC(=O)OCC(=O)[C@@]1(O)[C@H](C)C[C@H]2[C@@H]3CCC4=CC(=O)C=C[C@]4(C)[C@@]3(F)[C@@H](O)C[C@@]21C | inactive | inactive | inactive | inactive | inactive | inactive | inactive | inactive | inactive | – | inactive | inactive | inactive | inactive | inactive | inactive | inactive | inactive | – |
| CCOCC(C)O (stereo unspecified) | inactive | inactive | inactive | inactive | inactive | inactive | inactive | inactive | inactive | inactive | inactive | inactive | inactive | inactive | inactive | inactive | inactive | – | – |
| O=C(O)CNC(=O)c1ccc(CO)o1 | inactive | inactive | inactive | inactive | inactive | – | – | – | inactive | inactive | inactive | – | – | inactive | inactive | inactive | inactive | – | – |
| O=C1CCCCCCCCCCCCCCO1 | inactive | inactive | inactive | inactive | inactive | – | – | – | inactive | inactive | inactive | – | – | – | inactive | inactive | inactive | inactive | – |
| CN1[C@@H]2CC[C@H]1CC(OC(=O)C(O)c1ccccc1)C2 (stereo partly specified) | inactive | inactive | inactive | inactive | – | – | inactive | inactive | inactive | – | inactive | inactive | inactive | inactive | inactive | – | inactive | inactive | inactive |
| FB(F)F | inactive | inactive | inactive | inactive | – | 45.4 µM (active) | inactive | inactive | inactive | inactive | inactive | inactive | inactive | inactive | inactive | inactive | inactive | inactive | – |
| [Ca+2] | inactive | inactive | inactive | inactive | inactive | – | – | inactive | inactive | inactive | inactive | – | – | inactive | inactive | inactive | inactive | inactive | – |
| CCCn1cc[n+](C)c1C | inactive | inactive | inactive | inactive | inactive | – | – | – | inactive | inactive | inactive | – | – | – | inactive | – | 45 µM (active) | inactive | – |
| CC(C)CCCO | inactive | inactive | inactive | inactive | inactive | – | – | inactive | inactive | inactive | inactive | – | – | inactive | inactive | inactive | inactive | inactive | – |
| Cc1coc2ccccc2c1=O | inactive | inactive | inactive | inactive | inactive | – | – | inactive | inactive | inactive | inactive | – | – | inactive | inactive | – | inactive | inactive | – |
| CC12CCC(C(=O)C1=O)C2(C)C (stereo unspecified) | inactive | inactive | inactive | inactive | inactive | – | – | – | inactive | inactive | inactive | – | – | – | inactive | inactive | inactive | – | – |
| C[N+]1(C)CCCC(OC(=O)C(O)(c2ccccc2)c2ccccc2)C1 (stereo unspecified) | inactive | inactive | inactive | inactive | inactive | – | – | – | inactive | – | inactive | inactive | inactive | inactive | inactive | inactive | inactive | inactive | – |
| CCCCS(=O)(=O)N[C@@H](Cc1ccc(OCCCCC2CCNCC2)cc1)C(=O)O | inactive | inactive | inactive | inactive | inactive | – | – | inactive | inactive | inactive | inactive | – | – | inactive | inactive | inactive | inactive | inactive | – |
| C[N+](C)(CCOc1ccccc1)Cc1cccs1 | inactive | inactive | inactive | inactive | inactive | – | inactive | inactive | inactive | – | inactive | inactive | – | inactive | inactive | – | 23.9 µM (active) | inactive | – |
| CC[N+](C)(CC)CCOC(=O)C1c2ccccc2Oc2ccccc21 | inactive | inactive | inactive | inactive | inactive | – | – | inactive | inactive | – | inactive | – | – | inactive | inactive | inactive | inactive | inactive | – |
